For 15 sequences, sensor-assay potency score (higher = more potent) results are on record in the OligoGym collection.
Further: reference of the scale not given here.

The first test addresses TNK1. Briefly: pooled miR-30 sensor sort-seq; sequence = guide strand. The note with it: shRNA.
In turn, TAGTGCTGTCTGGCACTCCTGG had a sensor-assay potency score (higher = more potent) of -1.01. Still for that read-out and setting: in the case of TATAGCAGCTCTTTTCTTCCAA it was 0.014; in that of TAGTGGGCAGACTAGATCCTTC, -0.841. The sequence TTTCTGTCTCCATCTATGCTTC came in with a sensor-assay potency score (higher = more potent) of -0.886.

TTTGCCTTCTTTCTGTCTCCAT returned a sensor-assay potency score (higher = more potent) of -0.221.

The target of another test is TNKS2. The test is described as above. Particulars: shRNA.
On to TTTTGATTCGAGTAACATCAGC, for which the sensor-assay potency score (higher = more potent) was -1.09. For TTTCTTGTTACAAACCTTCTGA, the sensor-assay potency score (higher = more potent) turned out to be 0.0757. On the same count and under the same terms, then TTATGCTAAAATCTACTCCTGG, with 0.0124; and TAAATTTCCATAAATCAGCTAC, with 0.246; and TTACTCTGTTATATCCTGCTGC, with 0.643. Still for that read-out and setting: then TTACAGTTTCGACATCTCCAGC, with -0.869; and TAGTTTCTTGTTACAAACCTTC, with -0.305. The same measure, in the same setting: then TTTAATTGCAGCTTCATGGAGA, with 0.599; and TATACTTTATTAGTAGAGCTGC, with 0.192; and TTCCACTTGAACTAACTACTGA, with 0.487.
